The whole screen tested about 5,500 compounds, of which about 2,000 (36%) were called active. Not shown: some 18% with an inconclusive outcome. Cut-off read from the data, not from the text of the source: active = normalized growth mostly below about 0.91 (no sharp cut-off); inconclusive = no clear call, values can overlap the other calls; inactive = mostly above about 0.92. Some of the results follow.
Assay: chemical genetic growth profiling, strain panel (AID 1159580);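 note: tested at 20 µM; growth read once vehicle control cultures reached saturation at 30 °C; 1 = growth at the plate median or of vehicle wells; lower values mean less growth of the strain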
Details: growth OD

Measured: normalized growth

COc1cc2cccc(OC)c(=O)c2c(OC)c1OC
inactive: S. cerevisiae deletion strains, locus YAL013W, strain DEP1, stronger effect = lower value 1.01 | S. cerevisiae deletion strains, locus YBR021W, strain FUR4, stronger effect = lower value 0.994 | S. cerevisiae deletion strains, locus YBR229C, strain ROT2, stronger effect = lower value 1.01 | S. cerevisiae deletion strains, locus YCL029C, strain bik1, stronger effect = lower value 1.02 | S. cerevisiae deletion strains, locus YDL035C, strain GPR1, stronger effect = lower value 1.02 | S. cerevisiae deletion strains, locus YDL074C, strain BRE1, stronger effect = lower value 1 | S. cerevisiae deletion strains, locus YDL101C, strain DUN1, stronger effect = lower value 1.01 | S. cerevisiae deletion strains, locus YDL134C, strain PPH21, stronger effect = lower value 1.01 | S. cerevisiae deletion strains, locus YDL185W, strain tfp1, stronger effect = lower value 1.01 | S. cerevisiae deletion strains, locus YDL192W, strain arf1, stronger effect = lower value 1.03 | S. cerevisiae deletion strains, locus YDR101C, strain arx1, stronger effect = lower value 0.991 | S. cerevisiae deletion strains, locus YDR150W, strain NUM1, stronger effect = lower value 1.02 | S. cerevisiae deletion strains, locus YDR162C, strain NBP2, stronger effect = lower value 1.02 | S. cerevisiae deletion strains, locus YDR318W, strain mcm21, stronger effect = lower value 1.03 | S. cerevisiae deletion strains, locus YDR388W, stronger effect = lower value 1.01 | S. cerevisiae deletion strains, locus YDR502C, strain sam2, stronger effect = lower value 0.989 | S. cerevisiae deletion strains, locus YEL061C, strain CIN8, stronger effect = lower value 1.01 | S. cerevisiae deletion strains, locus YER110C, stronger effect = lower value 1.02 | S. cerevisiae deletion strains, locus YER155C, strain BEM2, stronger effect = lower value 1 | S. cerevisiae deletion strains, locus YER167W, strain BCK2, stronger effect = lower value 1.03 | S. cerevisiae deletion strains, locus YGL078C, strain dbp3, stronger effect = lower value 1 | S. cerevisiae deletion strains, locus YGL086W, strain mad1, stronger effect = lower value 1.03 | S. cerevisiae deletion strains, locus YGL248W, strain PDE1, stronger effect = lower value 1.01 | S. cerevisiae deletion strains, locus YGR078C, strain PAC10, stronger effect = lower value 0.998 | S. cerevisiae deletion strains, locus YGR135W, strain pre9, stronger effect = lower value 0.982 | S. cerevisiae deletion strains, locus YGR229C, strain SMI1, stronger effect = lower value 0.994 | S. cerevisiae deletion strains, locus YGR252W, strain gcn5, stronger effect = lower value 0.988 | S. cerevisiae deletion strains, locus YHR030C, strain SLT2, stronger effect = lower value 1.01 | S. cerevisiae deletion strains, locus YHR079C, strain IRE1 (second series), stronger effect = lower value 1 | S. cerevisiae deletion strains, locus YHR094C, strain hxt1, stronger effect = lower value 1.01 | S. cerevisiae deletion strains, locus YHR129C, strain ARP1, stronger effect = lower value 1 | S. cerevisiae deletion strains, locus YHR200W, strain rpn10, stronger effect = lower value 1.01 | S. cerevisiae deletion strains, locus YIL066C, strain RNR3, stronger effect = lower value 1.02 | S. cerevisiae deletion strains, locus YIL073C, strain SPO22, stronger effect = lower value 1.06 | S. cerevisiae deletion strains, locus YIL125W, strain kgd1, stronger effect = lower value 1.02 | S. cerevisiae deletion strains, locus YIR030C, strain dcg1, stronger effect = lower value 1.01 | S. cerevisiae deletion strains, locus YJL095W, strain BCK1, stronger effect = lower value 1 | S. cerevisiae deletion strains, locus YJL134W, strain LCB3, stronger effect = lower value 1.01 | S. cerevisiae deletion strains, locus YJL168C, strain set2, stronger effect = lower value 1.01 | S. cerevisiae deletion strains, locus YJL187C, strain SWE1 (second series), stronger effect = lower value 0.996 | S. cerevisiae deletion strains, locus YJR043C, strain POL32, stronger effect = lower value 0.999 | S. cerevisiae deletion strains, locus YJR075W, strain HOC1, stronger effect = lower value 1 | S. cerevisiae deletion strains, locus YKL009W, strain mrt4, stronger effect = lower value 1.03 | S. cerevisiae deletion strains, locus YKL068W, stronger effect = lower value 1.01 | S. cerevisiae deletion strains, locus YKL085W, strain MDH1 (second series), stronger effect = lower value 1.02 | S. cerevisiae deletion strains, locus YKL085W, strain MDH1, stronger effect = lower value 1.02 | S. cerevisiae deletion strains, locus YKL190W, strain CNB1, stronger effect = lower value 1.01 | S. cerevisiae deletion strains, locus YKR001C, strain vps1, stronger effect = lower value 1.01 | S. cerevisiae deletion strains, locus YLR039C, strain RIC1, stronger effect = lower value 1.09 | S. cerevisiae deletion strains, locus YLR058C, strain SHM2, stronger effect = lower value 1.01 | S. cerevisiae deletion strains, locus YLR102C, strain apc9, stronger effect = lower value 1.01 | S. cerevisiae deletion strains, locus YLR262C, strain YPT6, stronger effect = lower value 1.09 | S. cerevisiae deletion strains, locus YLR268W, strain sec22, stronger effect = lower value 0.99 | S. cerevisiae deletion strains, locus YLR330W, strain CHS5, stronger effect = lower value 1.01 | S. cerevisiae deletion strains, locus YLR342W, strain FKS1 (second series), stronger effect = lower value 1.05 | S. cerevisiae deletion strains, locus YLR371W, strain rom2, stronger effect = lower value 1.01 | S. cerevisiae deletion strains, locus YLR418C, strain cdc73, stronger effect = lower value 0.945 | S. cerevisiae deletion strains, locus YML016C, strain PPZ1, stronger effect = lower value 1.01 | S. cerevisiae deletion strains, locus YML032C, strain rad52, stronger effect = lower value 1.03 | S. cerevisiae deletion strains, locus YML124C, strain tub3, stronger effect = lower value 1.01 | S. cerevisiae deletion strains, locus YMR078C, strain ctf18, stronger effect = lower value 1.02 | S. cerevisiae deletion strains, locus YMR223W, strain ubp8, stronger effect = lower value 1.01 | S. cerevisiae deletion strains, locus YMR263W, strain SAP30, stronger effect = lower value 0.996 | S. cerevisiae deletion strains, locus YMR307W, strain GAS1, stronger effect = lower value 0.966 | S. cerevisiae deletion strains, locus YNL067W, strain RPL9B, stronger effect = lower value 0.992 | S. cerevisiae deletion strains, locus YNL128W, strain TEP1, stronger effect = lower value 1 | S. cerevisiae deletion strains, locus YNL153C, strain GIM3, stronger effect = lower value 0.977 | S. cerevisiae deletion strains, locus YNL233W, strain BNI4, stronger effect = lower value 0.977 | S. cerevisiae deletion strains, locus YNL250W, strain rad50, stronger effect = lower value 1.01 | S. cerevisiae deletion strains, locus YNL271C, strain bni1, stronger effect = lower value 1.01 | S. cerevisiae deletion strains, locus YNL298W, strain CLA4, stronger effect = lower value 1.02 | S. cerevisiae deletion strains, locus YNL307C, strain MCK1, stronger effect = lower value 1.03 | S. cerevisiae deletion strains, locus YNL322C, strain KRE1, stronger effect = lower value 1.02 | S. cerevisiae deletion strains, locus YNR052C, strain pop2, stronger effect = lower value 1.01 | S. cerevisiae deletion strains, locus YOL006C, strain TOP1, stronger effect = lower value 1.01 | S. cerevisiae deletion strains, locus YOL012C, strain htz1 0.97 | S. cerevisiae deletion strains, locus YOL147C, strain pex11, stronger effect = lower value 1.01 | S. cerevisiae deletion strains, locus YOR061W, strain CKA2, stronger effect = lower value 1.02 | S. cerevisiae deletion strains, locus YOR069W, strain VPS5, stronger effect = lower value 1.01 | S. cerevisiae deletion strains, locus YOR136W, strain idh2, stronger effect = lower value 1.02 | S. cerevisiae deletion strains, locus YOR144C, strain elg1, stronger effect = lower value 1.01 | S. cerevisiae deletion strains, locus YOR184W, strain ser1, stronger effect = lower value 1.04 | S. cerevisiae deletion strains, locus YOR316C, strain cot1, stronger effect = lower value 1.01 | S. cerevisiae deletion strains, locus YPL055C, strain LGE1, stronger effect = lower value 0.984 | S. cerevisiae deletion strains, locus YPL241C, strain CIN2, stronger effect = lower value 1.01 | S. cerevisiae deletion strains, locus YPR119W, strain clb2, stronger effect = lower value 1.01 | S. cerevisiae deletion strains, locus YPR141C, strain kar3, stronger effect = lower value 1.03 | S. cerevisiae deletion strains, locus YPR163C, strain tif3, stronger effect = lower value 1.01 | S. cerevisiae deletion strains, locus YPR167C, strain met16, stronger effect = lower value 1.01 | S. cerevisiae deletion strains, strain wtn01, stronger effect = lower value 0.992 | S. cerevisiae strains, strain wild type, stronger effect = lower value 1.01

Source: PubChem BioAssay AID1159580 (chemical genetic matrix, 2015)
